Among the data in PubChem BioAssay (NCI) are growth values, retold here.

Compounds without any hit were thinned out: in the full panel of roughly 83,000, 20% have a hit.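 In brief: 96-well plates, 48 h treatment, single concentration, percent growth endpoint.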 Unmarked numbers belong to inactive results. Calls of active or inactive are those of the source. Rule for the calls: active = growth percent below 10; inactive = the rest.

Among the test systems are HCT-15 colon; HT29 colon; SNB-75 CNS; SNB-19 CNS; U251 CNS; PC-3 prostate; SK-MEL-5 melanoma; UACC-62 melanoma; LOX IMVI melanoma; SK-MEL-28 melanoma; SK-MEL-2 melanoma; EKVX NSCLC; SN12C renal; UO-31 renal; TK-10 renal; ACHN renal; CAKI-1 renal; CCRF-CEM leukemia; MOLT-4 leukemia.
Holding throughout (experiment): NCI-60 one-dose screen, 48 h (100 = growth as untreated, 0 = no growth, -100 = all killed)
Conditions in all cases: 10 µM unless noted

On to `Cc1cccc(NC(=O)Nc2ccc(-c3ccc4c(c3)NC(=O)/C4=C\c3ccc[nH]3)cc2)c1`, for which the growth is 66.9% in the assay on HCT-15 colon; 99.4% with HT29 colon; 81.7% with SNB-75 CNS; 90.2% in the assay on SNB-19 CNS; 74.7% with U251 CNS; 94% in the assay on PC-3 prostate. Moreover, the growth with SK-MEL-5 melanoma is 100%; in the assay with UACC-62 melanoma it was 98.1%; with LOX IMVI melanoma, 78.7%; in the assay with SK-MEL-28 melanoma, 95.9%; in the assay on SK-MEL-2 melanoma, 111%; in the assay on EKVX NSCLC it was 46.5%. The growth is 100% in the assay with SN12C renal; 70.3% in the assay with UO-31 renal; 93.3% with TK-10 renal; 91.1% in the assay on ACHN renal; 82.6% in the assay on CAKI-1 renal; 30.1% with CCRF-CEM leukemia. The growth in the assay on MOLT-4 leukemia is 53.8%.

Turning to `N#C/C(=C\c1ccccn1)c1nc2cc(Cl)ccc2s1`, the growth was 63.5% with HCT-15 colon; 86.4% with HT29 colon; 8.52% (active) in the assay on SNB-75 CNS; 85.9% in the assay on SNB-19 CNS; 73.8% in the assay with U251 CNS; 44.1% in the assay with PC-3 prostate. Further, the growth was 83.7% with SK-MEL-5 melanoma; 68.1% with UACC-62 melanoma; 72.7% with LOX IMVI melanoma; 101% in the assay on SK-MEL-28 melanoma; 95.9% with SK-MEL-2 melanoma; 56% in the assay on EKVX NSCLC. The growth with SN12C renal was 64.7%; in the assay with UO-31 renal, 44.3%; with TK-10 renal it was 119%; with ACHN renal, 75.8%; in the assay on CAKI-1 renal, 66.5%; with CCRF-CEM leukemia it was 63.9%. The growth in the assay with MOLT-4 leukemia was 75.6%.

Consider `C#Cc1cccc(NC(=O)c2cccc(NC(=O)CCl)c2)c1`, for which the growth was -63.4% [8.25 µM] (active) in the assay on HCT-15 colon; -7.83% [8.25 µM] (active) in the assay on HT29 colon; -21.9% [8.25 µM] (active) in the assay on SNB-75 CNS; 11.5% [8.25 µM] in the assay on SNB-19 CNS; -93.7% [8.25 µM] (active) in the assay on U251 CNS; -70.8% [8.25 µM] (active) with PC-3 prostate. In addition, the growth is -93.8% [8.25 µM] (active) in the assay on SK-MEL-5 melanoma; -33.7% [8.25 µM] (active) in the assay with UACC-62 melanoma; -89% [8.25 µM] (active) with LOX IMVI melanoma; 37.4% [8.25 µM] with SK-MEL-28 melanoma; 30.8% [8.25 µM] in the assay on SK-MEL-2 melanoma; 86.1% [8.25 µM] with EKVX NSCLC. For the same compound, the growth was -65.9% [8.25 µM] (active) in the assay on SN12C renal; -98.9% [8.25 µM] (active) in the assay on UO-31 renal; -72.4% [8.25 µM] (active) in the assay with TK-10 renal; -96.8% [8.25 µM] (active) in the assay on ACHN renal; 0.818% [8.25 µM] (active) with CAKI-1 renal; 8.26% [8.25 µM] (active) in the assay with CCRF-CEM leukemia.

For `CCCCCOc1ccc(/C=N/Nc2cc(C)nc3ccc(Cl)cc23)cc1`, the growth was -93.8% (active) with HCT-15 colon; -18.9% (active) in the assay on HT29 colon; 41% in the assay on SNB-75 CNS; 16.9% in the assay with SNB-19 CNS; -75% (active) with U251 CNS; 9.76% (active) with PC-3 prostate. For the same compound, the growth with SK-MEL-5 melanoma is 74.2%; in the assay on UACC-62 melanoma, 83.6%; with LOX IMVI melanoma, -96.9% (active); in the assay on SK-MEL-28 melanoma, -85.8% (active); in the assay on SK-MEL-2 melanoma it was 93.1%; in the assay with EKVX NSCLC it was 66.7%. Besides, the growth in the assay on SN12C renal was -88.1% (active); with UO-31 renal it was -99.6% (active); with TK-10 renal, -22.5% (active); with ACHN renal, -73.5% (active); in the assay with CAKI-1 renal it was 28.7%; in the assay on CCRF-CEM leukemia, 1.69% (active). The growth in the assay with MOLT-4 leukemia was -38.9% (active).

With `CCCCC[n+]1ccc(SCC(=O)N(C)c2ccc(Oc3ccccc3)cc2)c2ccccc21`, the growth is 100% in the assay with HCT-15 colon; 101% in the assay on HT29 colon; 115% in the assay with SNB-75 CNS; 89.1% in the assay on SNB-19 CNS; 95.8% with U251 CNS; 103% in the assay with PC-3 prostate. Moreover, the growth is 95.2% with SK-MEL-5 melanoma; 75.4% in the assay on UACC-62 melanoma; 102% in the assay with LOX IMVI melanoma; 108% in the assay with SK-MEL-28 melanoma; 106% in the assay with SK-MEL-2 melanoma; 114% in the assay with EKVX NSCLC. The growth in the assay with SN12C renal was 95.5%; with UO-31 renal it was 86.9%; with TK-10 renal, 99.6%; with ACHN renal, 107%; with CAKI-1 renal it was 93.5%; in the assay on CCRF-CEM leukemia, 85%. Besides, the growth in the assay on MOLT-4 leukemia was 82%.

Turning to `CCN(CC)c1ccc(/C=N/NC(=O)CSc2nc3ccccc3c(=O)n2Cc2ccc(S(N)(=O)=O)cc2)c(O)c1`, the growth is 47.5% in the assay with HCT-15 colon; 32.1% in the assay with HT29 colon; 38.8% with SNB-75 CNS; 41.8% with SNB-19 CNS; 24.4% in the assay with U251 CNS; 48.8% in the assay on PC-3 prostate. Moreover, the growth with SK-MEL-5 melanoma is 5.72% (active); in the assay with UACC-62 melanoma, 6.51% (active); in the assay on LOX IMVI melanoma, 1.32% (active); with SK-MEL-28 melanoma, 33.1%; in the assay on SK-MEL-2 melanoma, 10.5%; in the assay on EKVX NSCLC, 35.1%. In addition, the growth was 32.5% with SN12C renal; 45.9% with UO-31 renal; 15.1% in the assay with TK-10 renal; 33.6% in the assay on ACHN renal; 31% in the assay with CAKI-1 renal; 10.8% with CCRF-CEM leukemia. Besides, the growth in the assay with MOLT-4 leukemia is 11.1%.

On to `COc1ccccc1NS(=O)(=O)c1cccc(C(=O)Nc2ccc(Br)cc2)c1`, for which the growth in the assay with HCT-15 colon was 37.8%; in the assay on HT29 colon it was 46.6%; in the assay with SNB-75 CNS, 65.9%; in the assay on SNB-19 CNS, 53.4%; in the assay on U251 CNS, 62%; with PC-3 prostate it was 25.4%. Besides, the growth is -31.7% (active) with SK-MEL-5 melanoma; 32.1% in the assay on UACC-62 melanoma; 42.4% with LOX IMVI melanoma; 62.9% in the assay on SK-MEL-28 melanoma; 57.7% in the assay on SK-MEL-2 melanoma; 20.1% in the assay with EKVX NSCLC. Also, the growth in the assay with SN12C renal was 51.8%; in the assay on UO-31 renal it was 27.3%; with TK-10 renal, 61.5%; in the assay with ACHN renal, 46.2%; in the assay on CAKI-1 renal, 27.5%; in the assay with CCRF-CEM leukemia, 40.1%. Further, the growth with MOLT-4 leukemia was 26.8%.
